Measured values reported in PubChem BioAssay (EPA / NIEHS).
Where a structure was tested more than once in an assay, its records may differ in their call. Active and inactive are the calls of the source. Rule for the calls: active = hit-call score of the fitted dose curve at least 0.9, where 1 is the maximum; inactive = score below 0.9.

Assays:
[1] = read-out: Interleukin-8 (IL8), CXCL8 (gene 3576); assay: BSK_hDFCGF_IL8: BioMAP Diversity Plus: hDFCGF Assay for Interleukin-8 (IL8) Biomarker Activity (AID 2283058); conditions: primary human foreskin fibroblasts; actives raise or lower the signal
Outline: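 Fibroblast monolayers (human foreskin, hDFCGF) received test chemical for 24 h before ELISA detection of IL-8; either increases or decreases relative to DMSO count as activity.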

[2] = read-out: Macrophage colony-stimulating factor (MCSF), CSF1 (gene 1435); assay: BSK_hDFCGF_MCSF: BioMAP Diversity Plus: hDFCGF Assay for Macrophage colony-stimulating factor (MCSF) Biomarker Activity (AID 2283060); conditions: primary human foreskin fibroblasts; actives raise or lower the signal
Outline: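 fibroblasts (human foreskin, primary), 24 h post-dose; M-CSF by ELISA; bidirectional fit, DMSO = baseline.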

[3] = BSK_hDFCGF_SRB: Viability Assessment in the BioMAP Diversity Plus: hDFCGF Assay (AID 2283061); conditions: primary human foreskin fibroblasts;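 note: cells exposed to compound for 24 h before the read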
Outline: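 SRB-based viability read on primary human skin fibroblasts at 24 h: TCA fixation, 0.1% dye, 560 nm. Gain or loss of signal is fitted against the DMSO negative control.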

[4] = read-out: TIMP metallopeptidase inhibitor 1 (TIMP1), TIMP1 (gene 7076); assay: BSK_hDFCGF_TIMP1: BioMAP Diversity Plus: hDFCGF Assay for TIMP metallopeptidase inhibitor 1 (TIMP1) Biomarker Activity (AID 2283062); conditions: primary human foreskin fibroblasts; actives raise or lower the signal
Outline: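 Bidirectional curve fitting against DMSO baseline yielded this endpoint, based on ELISA detection of TIMP-1 in primary human foreskin fibroblasts exposed to compound for 24 h.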

[5] = read-out: Monokine induced gamma interferon (MIG), CXCL9 (gene 4283); assay: BSK_hDFCGF_MIG: BioMAP Diversity Plus: hDFCGF Assay for Monokine induced gamma interferon (MIG) Biomarker Activity (AID 2283063); conditions: primary human foreskin fibroblasts; actives raise or lower the signal
Outline: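 Endpoint derived by bidirectional fitting relative to DMSO; MIG quantified via ELISA in primary human foreskin fibroblasts harvested 24 h after dosing.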

[6] = read-out: Matrix Metallopeptidase 1 (MMP1), MMP1 (gene 4312); assay: BSK_hDFCGF_MMP1: BioMAP Diversity Plus: hDFCGF Assay for Matrix Metallopeptidase 1 (MMP1) Biomarker Activity (AID 2283064); conditions: primary human foreskin fibroblasts; actives raise or lower the signal
Outline: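 Primary human foreskin fibroblasts in the hDFCGF system were dosed with test chemical, and MMP1 was measured by ELISA 24 h later. Values come from bidirectional curve fitting against the DMSO baseline.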

[7] = read-out: Vascular cell adhesion molecule 1 (VCAM1), VCAM1 (gene 7412); assay: BSK_hDFCGF_VCAM1: BioMAP Diversity Plus: hDFCGF Assay for Vascular cell adhesion molecule 1 (VCAM1) Biomarker Activity (AID 2283065); conditions: primary human foreskin fibroblasts; actives raise or lower the signal;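 for AC50: VCAM-1 protein level quantified by ELISA after 24 h chemical exposure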
Outline: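 Measured after 24 h chemical treatment of primary human skin fibroblasts, VCAM-1 was detected by ELISA and concentration-response analysed in both directions versus DMSO vehicle.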

[8] = read-out: Plasminogen activator inhibitor-1 (PAI1), SERPINE1 (gene 5054); assay: BSK_hDFCGF_PAI1: BioMAP Diversity Plus: hDFCGF Assay for Plasminogen activator inhibitor-1 (PAI1) Biomarker Activity (AID 2283066); conditions: primary human foreskin fibroblasts; actives raise or lower the signal
Outline: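 Primary dermal fibroblasts (human foreskin), hDFCGF system; compound 24 h; PAI-1 by ELISA; bidirectional fit vs DMSO control.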

[9] = read-out: Intercellular Adhesion Molecule 1 (ICAM1), ICAM1 (gene 3383); assay: BSK_KF3CT_ICAM1: BioMAP Diversity Plus: KF3CT Assay for Intercellular Adhesion Molecule 1 (ICAM1) Biomarker Activity (AID 2283067); conditions: primary human keratinocytes with fibroblasts; actives raise or lower the signal
Outline: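 Bidirectional curve fitting against a DMSO baseline was applied to ICAM-1 ELISA signal from primary human skin co-cultures harvested 24 h after treatment, with SRB staining of parallel wells for overt cytotoxicity.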

[10] = BSK_hDFCGF_Proliferation: Cell Proliferation Assessment in the BioMAP Diversity Plus: hDFCGF Assay (AID 2283059); conditions: primary human foreskin fibroblasts;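 note: curves fitted for both rise and fall of signal versus DMSO baseline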
Outline: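 Steps: dose primary human dermal fibroblasts (foreskin); […] fix in 10% TCA; stain with 0.1% SRB; read 560 nm; fit gain or loss of signal against DMSO.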

Measured: AC50

CS(=O)(=O)c1ccc(C(=O)C2C(=O)CCCC2=O)c([N+](=O)[O-])c1
not listed: [10]
inactive: all other assays above

Cc1cnc(C2=NC(C)(C(C)C)C(=O)N2)c(C(=O)O)c1 (configuration not stated)
inactive: all assays above

C=C(C)CN(CC)c1c([N+](=O)[O-])cc(C(F)(F)F)cc1[N+](=O)[O-]
active: [6] 3.92 µM
not listed: [10]
inactive: all other assays above

Cc1c(COC(=O)[C@@H]2[C@H](/C=C(\Cl)C(F)(F)F)C2(C)C)cccc1-c1ccccc1
active: [2] 3.97 µM | [6] 3.23 µM
not listed: [10]
inactive: all other assays above

CC(C)N1C(=O)c2ccccc2NS1(=O)=O
active: [4] 3.97 µM
not listed: [10]
inactive: all other assays above

COc1cc(Cl)c(OC)cc1Cl
inactive: all assays above

COCC(C)N(C(=O)CCl)c1c(C)csc1C (configuration not stated)
inactive: [10] | [2] | [3] | [4] | [5] | [6] | [7] | [8] | [9]
active: [10] 14.3 µM | [8] 20 µM

O=C(O)c1c(Cl)ccc2cc(Cl)cnc12
not listed: [10]
inactive: all other assays above

CC(C)N1C(=O)N(c2ccccc2)CSC1=NC(C)(C)C
active: [3] 32.7 µM | [5] 31.6 µM | [7] 32.1 µM
not listed: [10]
inactive: all other assays above

CSC(=O)c1c(C(F)F)nc(C(F)(F)F)c(C(=O)SC)c1CC(C)C
active: [2] 11.4 µM | [6] 4.27 µM | [7] 13.4 µM | [8] 26.9 µM
not listed: [10]
inactive: all other assays above

CCCCC(O)(Cn1cncn1)c1ccc(Cl)cc1Cl (configuration not stated)
active: [10] 22.9 µM | [6] 12.7 µM | [8] 21.2 µM
inactive: all other assays above

CC1(C)C(C=C(Cl)Cl)C1C(=O)OC(C#N)c1cccc(Oc2ccccc2)c1 (configuration not stated)
not listed: [10]
inactive: all other assays above

Nc1c(Cl)c(Cl)nc(C(=O)O)c1Cl
not listed: [10]
inactive: all other assays above

COC(=O)NS(=O)(=O)c1ccc(N)cc1
inactive: all assays above

COCc1cnc(C2=NC(C)(C(C)C)C(=O)N2)c(C(=O)O)c1 (configuration not stated)
not listed: [1]
inactive: all other assays above

Clc1cccc(C(Cl)(Cl)Cl)n1
not listed: [10]
inactive: all other assays above

Cc1ccc(N=CN(C)C=Nc2ccc(C)cc2C)c(C)c1
inactive: [9]
active: [1] 36.1 µM | [2] 15.2 µM | [3] 28.4 µM | [4] 31 µM | [5] 29.7 µM | [6] 33.2 µM | [7] 15.8 µM | [8] 29.7 µM

CCOP(=O)(OCC)Oc1nc(Cl)c(Cl)cc1Cl
active: [10] 12 µM | [2] 5.14 µM | [3] 36.3 µM | [7] 18.4 µM | [8] 20 µM
inactive: all other assays above

CNC(=O)Oc1cccc2ccccc12
active: [2] 29.7 µM | [6] 3.91 µM | [7] 20 µM
not listed: [4] | [10]
inactive: all other assays above

CCNC(=O)NC(=O)C(C#N)=NOC
inactive: all assays above

CCN(CC)C(=O)C(C)Oc1cccc2ccccc12 (configuration not stated)
not listed: [7] | [10]
inactive: all other assays above

CO/N=C(/C1=NOCCO1)c1ccccc1Oc1ncnc(Oc2ccccc2Cl)c1F
active: [4] 8.26 µM
not listed: [10]
inactive: all other assays above

COP(=O)(OC)O/C(C)=C/C(=O)N(C)C
inactive: all assays above

Nc1c(Cl)c(F)nc(OCC(=O)O)c1Cl
not listed: [10]
inactive: all other assays above

CCOP(=S)(OCC)Oc1nc(Cl)n(C(C)C)n1
not listed: [10]
inactive: all other assays above

O=P(O)(O)CCCl
inactive: all assays above

N#CN=C1SCCN1Cc1ccc(Cl)nc1
not listed: [10]
inactive: all other assays above

CCCN(CC)CC1COC2(CCC(C(C)(C)C)CC2)O1 (configuration not stated)
active: [10] 5.6 µM | [4] 3.97 µM | [5] 0.602 µM | [6] 1.43 µM
inactive: all other assays above

CCCCOCN(C(=O)CCl)c1c(CC)cccc1CC
active: [1] 31.4 µM | [2] 16.5 µM | [3] 31.1 µM | [4] 13.7 µM | [5] 33.3 µM | [6] 34.8 µM | [7] 16.9 µM | [8] 20 µM | [9] 35.2 µM

CC(C)NC(=O)N1CC(=O)N(c2cc(Cl)cc(Cl)c2)C1=O
active: [6] 0.148 µM
inactive: all other assays above

CN/C(=N\[N+](=O)[O-])NCc1cnc(Cl)s1
inactive: all assays above

CCSC(=O)N1CCCCCC1
not listed: [10]
inactive: all other assays above

C=CCOC(=O)C(C)(C)OC(=O)c1cc(-n2c(=O)cc(C(F)(F)F)n(C)c2=O)ccc1Cl
active: [2] 1.88 µM | [4] 30.3 µM | [6] 3.97 µM | [8] 3.51 µM
not listed: [10]
inactive: all other assays above

CC1(C)C(C(=O)OC(C#N)c2cccc(Oc3ccccc3)c2)C1(C)C (configuration not stated)
active: [10] 8.2 µM | [6] 3.02 µM
not listed: [1]
inactive: all other assays above
